High-throughput results from PubChem.
Anesthetic bind = candidate novel general anesthetic via apoferritin binding; apoferritin/1-aminoanthracene competitive binding, fluorescence; P02791; 350,000 tested, 0.074% active; Potency, µM (highest dose often 77.5 µM), without a hit: top-dose activity change, negative = displacement, usual class: inhibitors; also: potency is read from the fitted curve at half-maximal effect; % is scaled to controls: 0 for no effect and ±100 for the full control effect; nearly all actives have a fitted effect of over 20% in size
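In PBS, apoferritin at 10 uM is loaded with 1-AMA from a 50% saturated solution. After 10 min of compound exposure at ambient temperature, reduced 535 nm fluorescence indicates probe displacement.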
KCNH2 WT inh = KCNH2 (human, wildtype) channel inhibition; U2OS, BacMam KCNH2, thallium flux FluxOr; stronger effect = lower value; activity change, % at 1.84 µM; 340,000 tested, 0.37% active;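 active = maximum activity change below -70%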; also: % is scaled to controls: 0 for no effect and ±100 for the full control effect
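U2OS cells were transduced with wild-type KCNH2 virus (2.03 x 10^8 / mL) for 4 h at room temperature, then cultured overnight at 37 C. Thallium flux was read with FluxOr dye. Rate constants were normalized to DMSO controls.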
ASM inhibitor = blocks human secretory acid sphingomyelinase; placental ASM, HMU-PC fluorogenic substrate, 60 min; Potency, µM (top dose mostly 57.5 µM), for the others: top-dose activity change, negative = inhibition, usual class: inhibitors; 340,000 tested, 0.006% active; AID 504937; also: potency is read from the fitted curve at half-maximal effect
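Fluorescence read-out (Ex 386 nm, Em 447 nm) after stopping the reaction at pH 10. Enzyme: ASM from human placenta; substrate HMU-PC0, 9 uM final; 60 min, 37 °C. Compound preincubation 10 min, ambient temperature.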
IDH1 R132H inh = blocks human mutant IDH1 R132H enzyme | O75874 | IDH1-R132H enzyme, NADPH consumption, diaphorase/resazurin fluorescence | Potency, µM (doses to about 76.6 µM), without a hit: at the top dose activity change, negative = inhibition, actives largely listed as inhibitors | 390,000 tested, 0.093% active | AID 602179; also: potency is read from the fitted curve at half-maximal effect; % is scaled to controls: 0 for no effect and ±100 for the full control effect; nearly all actives have a fitted effect of over 65% in size
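IDH1-R132H (0.5 ug/mL) preincubated 30 min with compound, then NADPH (0.016 mM) and alpha-KG (2 mM) added; 80 min at RT, pH 7.5. Remaining NADPH coupled via diaphorase/resazurin to fluorescence (540/590 nm); concentration-response curves normalized to no-enzyme control.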
KCNH2 3.1 block = KCNH2 3.1 (human) potassium channel inhibition; 340,000 tested, 0.95% active; activity change, % (tested at about 1.8 µM); AID 720553; U2OS KCNH2 3.1, thallium flux FluxOr; stronger effect = lower value;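 active = maximum activity change below -70%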;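 also: thallium influx rate constant from kinetic fluorescence after stimulation buffer; % is scaled to controls: 0 for no effect and ±100 for the full control effect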
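Measured as rate of thallium-driven FluxOr signal in transduced U2OS cells carrying the 3.1 channel, read kinetically for 2 min upon stimulation; values are rate constants scaled to DMSO control wells.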
An asterisk follows results filed as active; [ ] = another dose, or the depositor's remark. Most compounds without a hit are left out; they make up all but 1.2% or so of the library. Unless noted, calls follow the shape of the dose curve; as a rule, active = well fitted inhibition curve with a large enough effect; inconclusive = small, poorly fitted or top-dose-only effect; inactive = no such curve, though single readings can be large or run the other way.

Results for Cc1cc(C)nc(N/N=C/C(Cl)=C/c2ccccc2)n1 ?
Anesthetic bind: -9%; KCNH2 WT inh: 7; ASM inhibitor: -3%; IDH1 R132H inh: 5%; KCNH2 3.1 block: -83*

How did Cn1c(CCN2CCN(c3ccccn3)CC2)nc2cc(NS(=O)(=O)c3ccccc3)ccc21 do in these assays?
Anesthetic bind: -12%; KCNH2 WT inh: -28; ASM inhibitor: 2%; IDH1 R132H inh: -2%; KCNH2 3.1 block: -76*

How did CN(C)CCn1cnc2c1c(=O)[nH]c(=O)n2Cc1ccccc1 do in these assays?
Anesthetic bind: -5%; KCNH2 WT inh: -252*; ASM inhibitor: 2%; IDH1 R132H inh: 5%; KCNH2 3.1 block: 4

What do the screens show for `Cc1ccc(C(=O)NCC(c2cccs2)S(=O)(=O)c2cccs2)cc1` (centres undefined)?
Anesthetic bind: -18%; IDH1 R132H inh: 33%

How did O=C(NCc1ccccc1)c1cccc(Nc2nc3ccccc3n3nnnc23)c1 do in these assays?
Anesthetic bind: -3%; IDH1 R132H inh: 1%

What do the screens show for `CCN(Cc1ccccc1)C1CCN(Cc2ccccc2)CC1`?
Anesthetic bind: -5%; KCNH2 WT inh: 14; ASM inhibitor: 5%; IDH1 R132H inh: 4%; KCNH2 3.1 block: 3

Results for Cc1ccc(CN2CCCn3nc(C(=O)NCCc4cccc(C)c4)cc3C2=O)cc1 ?
Anesthetic bind: 28%; IDH1 R132H inh: -14%

Results for COc1ccccc1N1CCN(C(=O)c2cc3ccc4ccc(C)[nH]c4c3n2)CC1 ?
Anesthetic bind: -1%; IDH1 R132H inh: -1%

How did CCOC(=O)C(/C(C)=N/NC(=O)c1ccccc1[N+](=O)[O-])C(C)C (centres undefined) do in these assays?
Anesthetic bind: -15%; KCNH2 WT inh: 0; ASM inhibitor: -1%; IDH1 R132H inh: 5%; KCNH2 3.1 block: -83*

How did Cc1c(C(=O)N2CCCC2)oc2c1-c1nn(CC(=O)NCc3cccc(Br)c3)cc1CC2 do in these assays?
Anesthetic bind: -9%; IDH1 R132H inh: -3%

What do the screens show for `COc1ccc(/C=N/NC(=O)c2ccncc2)cc1CN1CCN(c2ccc(F)cc2)CC1`?
Anesthetic bind: -8%; KCNH2 WT inh: 18; ASM inhibitor: -4%; IDH1 R132H inh: 2%; KCNH2 3.1 block: -90*

How did CN(c1ccc(OCC(=O)N2CCCC2)cc1)S(=O)(=O)c1ccc(Cl)cc1 do in these assays?
KCNH2 WT inh: -133*; ASM inhibitor: -1%; IDH1 R132H inh: -7%; KCNH2 3.1 block: 11

How did Clc1ccc(OCCCN2CCCC2)cc1Cl do in these assays?
Anesthetic bind: -11%; KCNH2 WT inh: 21; ASM inhibitor: 2%; IDH1 R132H inh: 8%; KCNH2 3.1 block: -32

Results for CCCCNC(=O)CCC1N=C2c3ccccc3N=C(SCC(=O)NCCc3ccc(OC)c(OC)c3)N2C1=O (centres undefined) ?
Anesthetic bind: 0%; IDH1 R132H inh: 6%

What do the screens show for `Cc1nc2ccccc2n1CCOc1ccc([N+](=O)[O-])cc1`?
Anesthetic bind: -16%; KCNH2 WT inh: 45; ASM inhibitor: -2%; IDH1 R132H inh: -6%; KCNH2 3.1 block: -79*

What do the screens show for `Cc1c(CN2CCC(n3nccc3NC(=O)C3CC3)CC2)[nH]c2ccccc12`?
Anesthetic bind: -7%; KCNH2 WT inh: -21; ASM inhibitor: 4%; IDH1 R132H inh: -20%; KCNH2 3.1 block: -74*

How did CCCn1cc(S(=O)(=O)c2cccc(Cl)c2)c(=O)c2cc(F)c(N3CCOCC3)cc21 do in these assays?
Anesthetic bind: inconclusive; IDH1 R132H inh: 9%

Results for CC1(c2ccc(OCC#N)cc2)C=C(c2ccc(OCC#N)cc2)n2nc(C(F)(F)F)nc2N1 (centres undefined) ?
Anesthetic bind: 48%; KCNH2 WT inh: -7; ASM inhibitor: -11%; IDH1 R132H inh: -11%; KCNH2 3.1 block: -106*

Results for COc1ccc(OCC2CC3C(CCC(C)C3c3ccc(Br)cc3)C(=O)O2)cc1 (centres undefined) ?
Anesthetic bind: -15%[15.3 µM]
